# Screen size: about 5,500 compounds; about 2,000 (36%) were called active. Roughly 18% stayed inconclusive and do not appear here. The list shows a part of the results. Values without a mark were called inactive. Rule as the data show it: active = normalized growth mostly below about 0.91 (no sharp cut-off); inconclusive = no clear call, values can overlap the other calls; inactive = mostly above about 0.92.
# Test: chemical genetic growth profiling, strain panel (AID 1159580);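 also: tested at 20 µM; growth read once vehicle control cultures reached saturation at 30 °C; 1 = growth at the plate median or of vehicle wells; lower values mean less growth of the strain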
# Settings: S. cerevisiae deletion strains, growth OD
smiles,measurement,setting,value
CC(=O)Oc1c2c(c3c(c1CC=C(C)C)O[C@]14C(=C[C@@H]5CC1C(C)(C)OC4(C/C=C(\C)C(=O)O)C5=O)C3=O)OC(C)(CCC=C(C)C)C=C2 (some centres not stated),normalized growth,"locus YAL021C, strain ccr4, hits give low values",1
same,normalized growth,"locus YAL026C, strain drs2, hits give low values",0.979
same,normalized growth,"locus YAL030W, strain snc1, hits give low values",0.976
same,normalized growth,"locus YBL061C, strain skt5, hits give low values",0.949
same,normalized growth,"locus YBR009C, strain hhf1, hits give low values",0.958
same,normalized growth,"locus YBR023C, strain chs3, hits give low values",0.964
same,normalized growth,"locus YBR171W, strain sec66, hits give low values",0.974
same,normalized growth,"locus YBR231C, strain swc5, hits give low values",0.94
same,normalized growth,"locus YBR279W, strain paf1, hits give low values",0.961
same,normalized growth,"locus YCL011C, strain gbp2, hits give low values",0.988
same,normalized growth,"locus YCL016C, strain dcc1, hits give low values",0.987
same,normalized growth,"locus YCL061C, strain MRC1, hits give low values",0.98
same,normalized growth,"locus YCL069W, strain vba3, hits give low values",0.984
same,normalized growth,"locus YCR088W, strain abp1, hits give low values",0.985
same,normalized growth,"locus YDL005C, strain med2, hits give low values",0.968
same,normalized growth,"locus YDL040C, strain nat1, hits give low values",0.977
same,normalized growth,"locus YDR001C, strain nth1, hits give low values",0.985
same,normalized growth,"locus YDR069C, strain doa4, hits give low values",0.977
same,normalized growth,"locus YDR137W, strain rgp1, hits give low values",0.775 (active)
same,normalized growth,"locus YDR159W, strain sac3, hits give low values",0.87
same,normalized growth,"locus YDR195W, strain ref2",1.01
same,normalized growth,"locus YDR297W, strain sur2, hits give low values",0.959
same,normalized growth,"locus YDR334W, strain swr1, hits give low values",0.976
same,normalized growth,"locus YDR335W, strain msn5, hits give low values",0.997
same,normalized growth,"locus YDR392W, strain spt3, hits give low values",0.547 (active)
same,normalized growth,"locus YEL003W, strain gim4, hits give low values",0.96
same,normalized growth,"locus YEL037C, strain rad23, hits give low values",0.995
same,normalized growth,"locus YEL061C, strain CIN8 (second series), hits give low values",0.984
same,normalized growth,"locus YER015W, strain faa2, hits give low values",0.973
same,normalized growth,"locus YER016W, strain bim1, hits give low values",0.971
same,normalized growth,"locus YER111C, strain swi4, hits give low values",0.981
same,normalized growth,"locus YER155C, strain BEM2 (second series), hits give low values",0.922
same,normalized growth,"locus YFR010W, strain ubp6, hits give low values",0.973
same,normalized growth,"locus YGL167C, strain pmr1, hits give low values",0.973
same,normalized growth,"locus YGL173C, strain kem1, hits give low values",0.939
same,normalized growth,"locus YGL227W, strain vid30, hits give low values",0.981
same,normalized growth,"locus YGL240W, strain doc1, hits give low values",0.951
same,normalized growth,"locus YGL253W, strain hxk2, hits give low values",0.967
same,normalized growth,"locus YHR013C, strain ard1, hits give low values",0.875
same,normalized growth,"locus YHR027C, strain rpn1, hits give low values",0.98
same,normalized growth,"locus YHR142W, strain chs7, hits give low values",0.991
same,normalized growth,"locus YJL092W, strain hpr5, hits give low values",0.988
same,normalized growth,"locus YJL095W, strain BCK1 (second series), hits give low values",0.971
same,normalized growth,"locus YJL115W, strain asf1, hits give low values",0.982
same,normalized growth,"locus YJL129C, strain trk1, hits give low values",0.89
same,normalized growth,"locus YJL154C, strain vps35, hits give low values",0.992
same,normalized growth,"locus YJL164C, strain tpk1, hits give low values",0.986
same,normalized growth,"locus YJL166W, strain qcr8, hits give low values",0.937
same,normalized growth,"locus YJL187C, strain SWE1, hits give low values",0.972
same,normalized growth,"locus YKL160W, strain elf1, hits give low values",0.957
same,normalized growth,"locus YKR026C, strain gcn3, hits give low values",0.983
same,normalized growth,"locus YKR091W, strain srl3, hits give low values",0.984
same,normalized growth,"locus YLL001W, strain dnm1, hits give low values",0.945
same,normalized growth,"locus YLL026W, hits give low values",0.968
same,normalized growth,"locus YLL041C, strain sdh2, hits give low values",0.983
same,normalized growth,"locus YLR027C, strain aat2, hits give low values",0.948
same,normalized growth,"locus YLR221C, strain rsa3, hits give low values",0.947
same,normalized growth,"locus YLR258W, strain gsy2, hits give low values",0.994
same,normalized growth,"locus YLR262C, strain YPT6 (second series), hits give low values",0.874
same,normalized growth,"locus YLR320W, strain mms22, hits give low values",0.899
same,normalized growth,"locus YLR342W, strain FKS1, hits give low values",0.963
same,normalized growth,"locus YLR357W, strain rsc2, hits give low values",1.01
same,normalized growth,"locus YLR370C, strain arc18, hits give low values",0.958
same,normalized growth,"locus YLR384C, strain iki3, hits give low values",0.964
same,normalized growth,"locus YML120C, strain ndi1, hits give low values",0.985
same,normalized growth,"locus YMR058W, strain fet3, hits give low values",0.991
same,normalized growth,"locus YMR125W, strain sto1, hits give low values",0.992
same,normalized growth,"locus YMR129W, hits give low values",0.97
same,normalized growth,"locus YMR205C, strain PFK2, hits give low values",0.878
same,normalized growth,"locus YMR231W, strain pep5, hits give low values",0.984
same,normalized growth,"locus YNL071W, strain lat1, hits give low values",0.878 (active)
same,normalized growth,"locus YNL209W, strain ssb2, hits give low values",0.982
same,normalized growth,"locus YNL248C, strain rpa49, hits give low values",0.973
same,normalized growth,"locus YNL322C, strain KRE1 (second series), hits give low values",1
same,normalized growth,"locus YNR049C, strain mso1, hits give low values",0.982
same,normalized growth,"locus YOR001W, strain rrp6, hits give low values",0.915
same,normalized growth,"locus YOR070C, strain gyp1, hits give low values",0.957
same,normalized growth,"locus YOR080W, strain dia2, hits give low values",0.979
same,normalized growth,"locus YOR083W, strain WHI5, hits give low values",0.99
same,normalized growth,"locus YOR106W, strain vam3, hits give low values",0.98
same,normalized growth,"locus YOR265W, strain rbl2, hits give low values",0.979
same,normalized growth,"locus YOR270C, strain vph1, hits give low values",0.808
same,normalized growth,"locus YOR290C, strain snf2, hits give low values",0.989
same,normalized growth,"locus YPL051W, strain arl3, hits give low values",0.914 (active)
same,normalized growth,"locus YPL078C, strain atp4, hits give low values",1.01
same,normalized growth,"locus YPL106C, strain sse1, hits give low values",0.984
same,normalized growth,"locus YPL240C, strain hsp82, hits give low values",0.984

# From PubChem BioAssay AID1159580 (chemical genetic matrix, 2015)
